# Laboratory results as given in PubChem BioAssay (NCATS).
# Inconclusive results are not listed. Activity calls are given as the source filed them. The call rests on the fitted dose curve; in most records, active means well fitted curve in the direction sought with a large enough effect; inconclusive means small, poorly fitted or top-dose-only effect, or another doubt; inactive means no such curve, though single readings can be large; an effect the other way counts as inactive or inconclusive.
# How the values were obtained:
# [1] = qHTS of pediatric cancer cell lines to identify multiple opportunities for drug repurposing: Primary screen for DAOY cells (AID 1347090); settings: DAOY medulloblastoma viability, CellTiter-Glo luminescence, 48 h; series mostly up to 46 µM; further: nearly all actives have a fitted effect of over 55% in size; further: potency means the concentration at half of the fitted maximal effect
# In short: (§1)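 Cell viability, CellTiter-Glo luminescence; 500-1,000 cells/well, 8- or 11-point titration, 48 h compound exposure at 37 degrees C, 5% CO2. Controls: DMSO neutral, bortezomib 2.3 µM final as positive.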
# [2] = qHTS of pediatric cancer cell lines to identify multiple opportunities for drug repurposing: Primary screen for A673 cells (AID 1347092); settings: A673 Ewing sarcoma viability, CellTiter-Glo ATP luminescence, 48 h; series mostly up to 46 µM; further: nearly all actives have a fitted effect of over 45% in size; further: potency means the concentration at half of the fitted maximal effect
# In short: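 A673 cells (500-1,000 cells/well) were treated 48 hours at 37 degrees C with compounds at 11-point (0.78 nM to 46 µM) or 8-point (0.59 nM to 46 µM) dilutions. Viability read by CellTiter-Glo luminescence; concentration-response curves fitted.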
# [3] = qHTS of pediatric cancer cell lines to identify multiple opportunities for drug repurposing: Primary screen for BT-37 cells (AID 1347094); settings: BT-37 viability, CellTiter-Glo luminescence, 48 h; series mostly up to 57.3 µM; further: potency means the concentration at half of the fitted maximal effect
# In short: (§2)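 Plated cells (500-1,000 per well, growth media) were allowed to settle for 5 hours, treated with compound dilutions for 48 hours, then lysed with CellTiter-Glo for 15 min at room temperature before luminescence reading.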
# [4] = qHTS of pediatric cancer cell lines to identify multiple opportunities for drug repurposing: Primary screen for NB-EBc1 cells (AID 1347095); settings: NB-EBc1 neuroblastoma viability, CellTiter-Glo luminescence, 48 h; series mostly up to 46 µM; further: potency means the concentration at half of the fitted maximal effect
# In short: as §2
# [5] = qHTS of pediatric cancer cell lines to identify multiple opportunities for drug repurposing: Primary screen for Saos-2 cells (AID 1347097); settings: Saos-2 viability, CellTiter-Glo ATP luminescence, 48 h; series mostly up to 46 µM; further: nearly all actives have a fitted effect of over 40% in size; further: potency means the concentration at half of the fitted maximal effect
# In short: as §2
# [6] = qHTS of pediatric cancer cell lines to identify multiple opportunities for drug repurposing: Primary screen for SK-N-SH cells (AID 1347098); settings: SK-N-SH viability, CellTiter-Glo luminescence, 48 h; series mostly up to 57 µM; further: nearly all actives have a fitted effect of over 65% in size; further: potency means the concentration at half of the fitted maximal effect
# In short: (§3)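 Cells (500-1,000/well) rested 5 h, then received compounds for 48 h; metabolically active cells were measured by CellTiter-Glo luminescence. Final concentrations spanned up to 46 µM (MIPE, 11-point) or 0.59 nM-46 µM (NPC, 8-point) in primary screens, 11-point in follow-ups.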
# [7] = qHTS of pediatric cancer cell lines to identify multiple opportunities for drug repurposing: Primary screen for SK-N-MC cells (AID 1347093); settings: SK-N-MC viability, CellTiter-Glo luminescence, 48 h; series mostly up to 46 µM; further: potency means the concentration at half of the fitted maximal effect
# In short: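 Metabolically active cells were quantified by ATP-dependent luminescence (CellTiter-Glo, 15 min at room temperature) following 48 h treatment. Cells had been plated at 500-1,000 per well and settled for 5 h beforehand.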
# [8] = qHTS of pediatric cancer cell lines to identify multiple opportunities for drug repurposing: Primary screen for NB1643 cells (AID 1347099); settings: NB1643 neuroblastoma viability, CellTiter-Glo luminescence, 48 h; series mostly up to 46 µM; further: potency means the concentration at half of the fitted maximal effect; nearly all actives have a fitted effect of over 50% in size
# In short: as §2
# [9] = qHTS of pediatric cancer cell lines to identify multiple opportunities for drug repurposing: Primary screen for SJ-GBM2 cells (AID 1347091); settings: SJ-GBM2 viability, CellTiter-Glo luminescence, 48 h; series mostly up to 46 µM; further: potency means the concentration at half of the fitted maximal effect
# In short: as §1
# [10] = qHTS of pediatric cancer cell lines to identify multiple opportunities for drug repurposing: Primary screen for U-2 OS cells (AID 1347096); settings: U-2 OS viability, CellTiter-Glo luminescence, 48 h; series mostly up to 46 µM; further: nearly all actives have a fitted effect of over 50% in size
# In short: as §3
SMILES,Potency [1],Potency [2],Potency [3],Potency [4],Potency [5],Potency [6],Potency [7],Potency [8],Potency [9],Potency [10]
CC(C)(Cc1ccc2ccccc2c1)NC[C@@H](O)COc1cccc(Cl)c1C#N,inactive,14.8 µM (active),19.3 µM (active),2.35 µM (active),inactive,24.1 µM (active),–,–,–,–
O=C1NC(=O)C(=Cc2ccc3c(c2)OC(F)(F)O3)S1,23.5 µM (active),–,–,–,–,12.1 µM (active),3.32 µM (active),–,–,–
O=C1Nc2ccc(Cl)cc2C(C#CC2CC2)(C(F)(F)F)O1 (centres undefined),29.6 µM (active),–,–,inactive,20.9 µM (active),–,13.2 µM (active),23.5 µM (active),–,–
CC(=O)O[C@]1(C(C)=O)CC[C@@H]2[C@@H]3C[C@H](C)C4=CC(=O)CC[C@]4(C)[C@H]3CC[C@@]21C,–,18.7 µM (active),inactive,inactive,–,24.1 µM (active),18.7 µM (active),20.9 µM (active),inactive,–
CO[C@H]1C[C@@H]2CC[C@@H](C)[C@@](O)(O2)C(=O)C(=O)N2CCCC[C@@H]2C(=O)O[C@H]([C@@H](C)C[C@@H]2CC[C@H](O)[C@H](OC)C2)CC(=O)[C@H](C)C=C(C)[C@@H](O)[C@@H](OC)C(=O)[C@H](C)C[C@H](C)C=CC=CC=C1C,inactive,inactive,–,–,inactive,inactive,–,–,–,inactive
COC1CCC(N(C(=O)C2CCC(C)CC2)c2cc(C3=CCCCC3)sc2C(=O)O)CC1 (centres undefined),inactive,inactive,–,–,inactive,inactive,23.5 µM (active),23.5 µM (active),–,inactive
C[C@H](NC(=O)C(=O)Nc1ccccc1C(C)(C)C)C(=O)N[C@@H](CC(=O)O)C(=O)COc1c(F)c(F)cc(F)c1F,–,23.5 µM (active),inactive,inactive,18.7 µM (active),inactive,5.9 µM (active),9.35 µM (active),inactive,–
O=c1c(O)c(-c2ccc(O)cc2)oc2cc(O)cc(O)c12,–,14.8 µM (active),–,9.35 µM (active),inactive,–,11.8 µM (active),11.8 µM (active),14.8 µM (active),inactive
CC/C(=C(\c1ccccc1)c1ccc(OCCN(C)C)cc1)c1ccccc1,inactive,–,–,–,21.1 µM (active),24.4 µM (active),16.8 µM (active),–,–,–
CC=C(C)C(=O)O[C@H]1C(C)=C[C@]23C(=O)[C@@H](C=C(CO)[C@@H](O)[C@]12O)[C@H]1[C@@H](C[C@H]3C)C1(C)C,–,0.0148 µM (active),24.3 µM (active),14.8 µM (active),0.296 µM (active),inactive,4.69 µM (active),–,18.7 µM (active),–
CCc1ccc(C=C2SC(=S)NC2=O)cc1,inactive,–,inactive,–,–,inactive,inactive,23.5 µM (active),–,inactive
COc1cc(N2CCC(N3CCN(C)CC3)CC2)ccc1Nc1ncnc(Nc2ccccc2S(=O)(=O)C(C)C)n1,inactive,9.35 µM (active),15.3 µM (active),–,inactive,27.1 µM (active),–,–,–,inactive
CS(=O)(=O)N(Cc1ccco1)CC(O)Cn1c2ccccc2c2ccccc21 (centres undefined),inactive,–,inactive,inactive,–,inactive,–,–,–,inactive
CC(C)=CC[C@@H](O)C1=CC(=O)c2c(O)ccc(O)c2C1=O,–,0.935 µM (active),13.7 µM (active),0.743 µM (active),18.7 µM (active),6.81 µM (active),1.05 µM (active),3.32 µM (active),1.05 µM (active),inactive
CC(=O)OC1C(C)OC(Oc2c(-c3ccc(O)cc3)oc3cc(O)cc(O)c3c2=O)C(O)C1OC(C)=O (centres undefined),inactive,11.8 µM (active),27.3 µM (active),–,18.7 µM (active),inactive,–,–,–,inactive
Cc1nnc(C(C)C)n1C1C[C@H]2CC[C@@H](C1)N2CC[C@H](NC(=O)C1CCC(F)(F)CC1)c1ccccc1 (some centres undefined),–,14.8 µM (active),–,inactive,inactive,inactive,4.18 µM (active),18.7 µM (active),inactive,inactive
